In PubChem BioAssay (NCATS):
“And” between values parts separate entries of the source, which are not always exact repeats. Equal entries are not always repeated. Inconclusive results are not listed. Where a call stands in place of a potency, no number is given. The source made the active and inactive calls. Calls come from the whole dose curve; as a rule, active = well fitted cell-killing curve with a large enough effect; inconclusive = small, poorly fitted or top-dose-only effect, or effect the other way; inactive = no such curve, though single readings can be large or run the other way.

experiment: Viability qHTS for spleen associated tyrosine kinase inhibitor (SYKi) naive MV4-11 cells (AID 1963823); details: MV4-11 AML viability, CellTiter-Glo luminescence, 72 h; series mostly up to 45 µM; note: nearly all actives have a fitted effect of over 40% in size
Outline: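 Viability of MV4-11 AML cells lacking prior SYK inhibitor exposure is scored by CellTiter-Glo luminescence following 72 hr compound incubation at 37 C, 5% CO2, seeded at 500 cells per well.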
Potency is the fitted concentration of half-maximal effect.

Row | Structure (SMILES) | Potency
1 | O=c1oc2c(O)c(O)cc3c(=O)oc4c(O)c(O)cc1c4c23 | inactive
2 | Cc1nnc(NS(=O)(=O)c2ccc(N)cc2)s1 | inactive
3 | NC1=N[C@H]2[C@H](CS[C@H]2CCCCC(=O)O)N1 | inactive
4 | Nc1ccn([C@@H]2CS[C@H](CO)O2)c(=O)n1 | inactive
5 | N#Cc1ccc(C(c2ccc(C#N)cc2)n2cncn2)cc1 | inactive
6 | CC(C)Cn1cnc2c(N)nc3ccccc3c21 | inactive
7 | c1ccc([C@H]2CN3CCSC3=N2)cc1 | inactive
8 | Cn1ccc2cc3c(cc21)CCN3C(=O)Nc1cccnc1 | inactive
9 | C=CCn1c(=O)c2cnc(Nc3ccc(N4CCN(C)CC4)cc3)nc2n1-c1cccc(C(C)(C)O)n1 | 525 nM (active)
10 | CC(=O)OCC(CCn1cnc2cnc(N)nc21)COC(C)=O | inactive
11 | OC[C@H]1O[C@@H](OCCc2ccc(O)cc2)[C@H](O)[C@@H](O)[C@H]1O | inactive
12 | CC(=O)c1cnc2ccc(-c3cc(Cl)c(O)c(Cl)c3)nc2c1NC1CCC(CN(C)C)CC1 (stereo not given) | 4.7 nM (active) and 0.8 nM (active)
13 | CCc1c(O)cc(O)c(C(=O)c2ccc(OCCN3CCOCC3)c(OC)c2)c1CC(=O)N(CCOC)CCOC | 132 nM (active)
14 | Cn1cnc([N+](=O)[O-])c1Sc1ncnc2nc[nH]c12 | 5900 nM (active)
15 | Cc1ccc(C(=O)Nc2ccc(S(=O)(=O)O)c3cc(S(=O)(=O)O)cc(S(=O)(=O)O)c23)cc1NC(=O)c1cccc(NC(=O)Nc2cccc(C(=O)Nc3cc(C(=O)Nc4ccc(S(=O)(=O)O)c5cc(S(=O)(=O)O)cc(S(=O)(=O)O)c45)ccc3C)c2)c1 | inactive
